Data taken from paper PMC7862700, “An all-to-all approach to the identification of sequence-specific readers for epigenetic DNA modifications on cytosine”.

What was measured:
Assay in all cases: DAPPL (digital affinity profiling via proximity ligation, sequencing); 10 mM Tris-HCl pH 7.5, 50 mM NaCl, 1 mM DTT, 4% glycerol, room temperature, 30 min; GST-TFs on glutathione beads, 16-mer random dsDNA library, 0.1% formaldehyde crosslink after washing; high values mean tight binding
FEV = molecular target: T1, FEV (Homo sapiens, UniProt Q99581 1-238); conditions: protein: recombinant; tags: N-terminal GST; dsDNA, one strand shown
T1 sequence: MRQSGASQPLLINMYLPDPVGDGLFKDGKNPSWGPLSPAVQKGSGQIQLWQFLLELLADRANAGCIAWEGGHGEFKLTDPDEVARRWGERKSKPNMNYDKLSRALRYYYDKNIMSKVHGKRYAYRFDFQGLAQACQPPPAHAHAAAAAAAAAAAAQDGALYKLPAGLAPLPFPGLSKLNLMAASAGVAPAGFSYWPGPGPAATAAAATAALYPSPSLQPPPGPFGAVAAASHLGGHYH
Method in brief: (§1)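 Pools of DNA-barcoded human transcription factors, expressed in yeast as GST fusions on glutathione beads and combined with a tag-only sample, were incubated with 200 nmole of a 16-mer random double-stranded DNA library. Incubation took 30 min at room temperature in Tris/NaCl/DTT/glycerol buffer and was followed by washing, 0.1% formaldehyde crosslinking, proximity ligation (BsaI/T4 ligase, 1 h, 37 °C), PCR amplification and sequencing on an Illumina NextSeq500. Binding signal is the ratio of a hexamer's read frequency for a factor to its frequency for the tag-only sample.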

ETV5 = ETV5 (Homo sapiens, UniProt P41161 1-510); conditions: protein: recombinant; tags: N-terminal GST; dsDNA, one strand shown
Sequence of ETV5 (P41161 whole entry): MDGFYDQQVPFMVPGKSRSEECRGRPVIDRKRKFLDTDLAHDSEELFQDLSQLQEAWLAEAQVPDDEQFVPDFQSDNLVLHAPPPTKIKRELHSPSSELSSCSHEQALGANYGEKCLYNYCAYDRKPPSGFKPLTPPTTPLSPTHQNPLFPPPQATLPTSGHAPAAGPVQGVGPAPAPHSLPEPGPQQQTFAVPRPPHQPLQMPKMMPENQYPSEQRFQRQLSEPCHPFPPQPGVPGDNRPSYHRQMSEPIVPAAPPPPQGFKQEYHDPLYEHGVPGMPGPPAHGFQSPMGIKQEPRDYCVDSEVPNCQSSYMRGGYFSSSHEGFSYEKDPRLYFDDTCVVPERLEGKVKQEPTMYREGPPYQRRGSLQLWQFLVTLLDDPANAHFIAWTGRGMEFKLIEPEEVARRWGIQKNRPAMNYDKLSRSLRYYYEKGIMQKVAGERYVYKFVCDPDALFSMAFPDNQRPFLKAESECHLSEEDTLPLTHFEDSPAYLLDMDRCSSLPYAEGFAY
Method in brief: as §1

HSF1 = HSF1 (Homo sapiens, UniProt Q00613 1-529); conditions: protein: recombinant; tags: N-terminal GST; chain copies: 3; dsDNA, one strand shown
Sequence of HSF1 (Q00613 whole entry): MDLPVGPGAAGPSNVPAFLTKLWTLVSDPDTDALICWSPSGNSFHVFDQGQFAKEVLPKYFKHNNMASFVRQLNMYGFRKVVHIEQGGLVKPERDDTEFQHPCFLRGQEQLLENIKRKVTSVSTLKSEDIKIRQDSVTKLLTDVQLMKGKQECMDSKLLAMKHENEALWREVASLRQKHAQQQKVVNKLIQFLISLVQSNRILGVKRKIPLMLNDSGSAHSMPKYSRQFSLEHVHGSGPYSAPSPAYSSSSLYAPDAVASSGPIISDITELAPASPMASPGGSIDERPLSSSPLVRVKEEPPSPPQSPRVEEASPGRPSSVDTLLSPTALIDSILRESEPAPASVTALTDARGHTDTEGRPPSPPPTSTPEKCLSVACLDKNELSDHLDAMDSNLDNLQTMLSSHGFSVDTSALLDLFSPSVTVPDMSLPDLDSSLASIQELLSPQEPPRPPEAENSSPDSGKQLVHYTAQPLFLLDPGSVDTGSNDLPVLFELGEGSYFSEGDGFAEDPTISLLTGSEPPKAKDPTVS
Method in brief: as §1

SPIC = molecular target: T2, SPIC (Homo sapiens, UniProt Q8N5J4 1-248); conditions: protein: recombinant; tags: N-terminal GST; dsDNA, one strand shown
T2 sequence: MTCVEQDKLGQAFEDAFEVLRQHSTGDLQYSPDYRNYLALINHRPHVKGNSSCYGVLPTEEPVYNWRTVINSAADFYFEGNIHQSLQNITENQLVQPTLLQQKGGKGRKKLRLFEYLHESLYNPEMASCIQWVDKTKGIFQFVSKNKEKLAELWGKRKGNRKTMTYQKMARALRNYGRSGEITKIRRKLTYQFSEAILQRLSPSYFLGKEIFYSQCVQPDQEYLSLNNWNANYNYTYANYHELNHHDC
Method in brief: as §1

ELF4 = ELF4 (Homo sapiens, UniProt Q99607 1-663); conditions: protein: recombinant; tags: N-terminal GST; dsDNA, one strand shown
Sequence of ELF4 (Q99607 whole entry): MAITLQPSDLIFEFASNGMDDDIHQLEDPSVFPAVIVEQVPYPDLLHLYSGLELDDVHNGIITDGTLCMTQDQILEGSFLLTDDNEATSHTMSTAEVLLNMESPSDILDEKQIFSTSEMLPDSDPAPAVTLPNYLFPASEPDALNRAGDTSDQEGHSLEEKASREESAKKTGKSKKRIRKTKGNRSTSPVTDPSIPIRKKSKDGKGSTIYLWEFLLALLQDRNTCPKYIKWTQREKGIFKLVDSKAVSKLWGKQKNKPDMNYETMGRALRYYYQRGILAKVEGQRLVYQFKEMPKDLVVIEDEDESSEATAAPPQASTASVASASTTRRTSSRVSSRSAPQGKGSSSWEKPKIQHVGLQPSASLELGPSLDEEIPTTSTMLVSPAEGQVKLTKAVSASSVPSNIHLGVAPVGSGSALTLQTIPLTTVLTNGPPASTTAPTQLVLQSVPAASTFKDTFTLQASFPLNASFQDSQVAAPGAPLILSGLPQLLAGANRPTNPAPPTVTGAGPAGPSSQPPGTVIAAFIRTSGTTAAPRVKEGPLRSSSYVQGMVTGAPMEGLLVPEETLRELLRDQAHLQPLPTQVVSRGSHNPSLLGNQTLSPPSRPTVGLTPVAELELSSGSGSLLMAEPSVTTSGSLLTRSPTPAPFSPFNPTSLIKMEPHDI
Method in brief: as §1

ELK4 = molecular target: T3, ELK4 (Homo sapiens, UniProt P28324-2 1-405); conditions: protein: recombinant; tags: N-terminal GST; dsDNA, one strand shown
T3 sequence: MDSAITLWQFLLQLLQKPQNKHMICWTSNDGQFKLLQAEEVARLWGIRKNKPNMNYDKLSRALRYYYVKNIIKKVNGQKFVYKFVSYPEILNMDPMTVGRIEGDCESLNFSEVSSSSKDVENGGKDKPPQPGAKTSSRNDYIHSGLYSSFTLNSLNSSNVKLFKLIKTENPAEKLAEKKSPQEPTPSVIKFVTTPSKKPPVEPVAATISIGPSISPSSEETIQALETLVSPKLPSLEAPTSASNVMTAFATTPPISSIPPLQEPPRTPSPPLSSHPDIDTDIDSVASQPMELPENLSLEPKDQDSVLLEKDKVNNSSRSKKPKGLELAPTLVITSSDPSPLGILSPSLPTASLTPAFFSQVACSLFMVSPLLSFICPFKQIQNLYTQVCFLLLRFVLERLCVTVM
Method in brief: as §1

ETV2 = molecular target: T4, ETV2 (Homo sapiens, UniProt O00321 1-342); conditions: protein: recombinant; tags: N-terminal GST; dsDNA, one strand shown
T4 sequence: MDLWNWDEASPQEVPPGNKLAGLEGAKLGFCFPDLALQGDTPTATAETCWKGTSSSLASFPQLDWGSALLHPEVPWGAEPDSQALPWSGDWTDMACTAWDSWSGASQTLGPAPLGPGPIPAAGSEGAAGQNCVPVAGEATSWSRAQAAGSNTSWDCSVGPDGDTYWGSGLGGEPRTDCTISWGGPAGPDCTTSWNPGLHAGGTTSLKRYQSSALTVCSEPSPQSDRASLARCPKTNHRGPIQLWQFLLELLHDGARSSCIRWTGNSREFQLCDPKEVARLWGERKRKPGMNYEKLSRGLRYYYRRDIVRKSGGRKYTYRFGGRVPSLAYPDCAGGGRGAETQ
Method in brief: as §1

ELF3 = molecular target: T5, ELF3 (Homo sapiens, UniProt P78545 1-371); conditions: protein: recombinant; tags: N-terminal GST; dsDNA, one strand shown
T5 sequence: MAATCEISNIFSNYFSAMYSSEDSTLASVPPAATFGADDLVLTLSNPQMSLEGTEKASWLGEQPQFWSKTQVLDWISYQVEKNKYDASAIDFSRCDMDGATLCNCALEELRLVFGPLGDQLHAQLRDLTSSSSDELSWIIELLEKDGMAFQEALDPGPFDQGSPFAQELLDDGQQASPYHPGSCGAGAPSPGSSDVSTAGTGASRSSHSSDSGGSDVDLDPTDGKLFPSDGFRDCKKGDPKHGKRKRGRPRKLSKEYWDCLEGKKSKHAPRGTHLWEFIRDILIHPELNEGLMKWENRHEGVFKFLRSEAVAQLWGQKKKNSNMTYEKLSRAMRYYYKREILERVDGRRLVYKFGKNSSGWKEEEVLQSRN
Method in brief: as §1

CRX = CRX (Homo sapiens, UniProt O43186 1-299); conditions: protein: recombinant; tags: N-terminal GST; dsDNA, one strand shown
Sequence of CRX (O43186 whole entry): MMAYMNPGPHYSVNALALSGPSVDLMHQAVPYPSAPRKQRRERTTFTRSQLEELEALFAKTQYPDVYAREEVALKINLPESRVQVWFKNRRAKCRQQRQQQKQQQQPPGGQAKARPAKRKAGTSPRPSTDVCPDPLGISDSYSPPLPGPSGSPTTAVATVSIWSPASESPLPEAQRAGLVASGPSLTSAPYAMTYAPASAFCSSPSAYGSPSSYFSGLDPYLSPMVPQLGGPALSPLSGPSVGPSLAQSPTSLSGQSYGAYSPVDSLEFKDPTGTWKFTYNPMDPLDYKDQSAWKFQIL
Method in brief: as §1

ETV1 = ETV1 (Homo sapiens, UniProt P50549 1-477); conditions: protein: recombinant; tags: N-terminal GST; dsDNA, one strand shown
Sequence of ETV1 (P50549 whole entry): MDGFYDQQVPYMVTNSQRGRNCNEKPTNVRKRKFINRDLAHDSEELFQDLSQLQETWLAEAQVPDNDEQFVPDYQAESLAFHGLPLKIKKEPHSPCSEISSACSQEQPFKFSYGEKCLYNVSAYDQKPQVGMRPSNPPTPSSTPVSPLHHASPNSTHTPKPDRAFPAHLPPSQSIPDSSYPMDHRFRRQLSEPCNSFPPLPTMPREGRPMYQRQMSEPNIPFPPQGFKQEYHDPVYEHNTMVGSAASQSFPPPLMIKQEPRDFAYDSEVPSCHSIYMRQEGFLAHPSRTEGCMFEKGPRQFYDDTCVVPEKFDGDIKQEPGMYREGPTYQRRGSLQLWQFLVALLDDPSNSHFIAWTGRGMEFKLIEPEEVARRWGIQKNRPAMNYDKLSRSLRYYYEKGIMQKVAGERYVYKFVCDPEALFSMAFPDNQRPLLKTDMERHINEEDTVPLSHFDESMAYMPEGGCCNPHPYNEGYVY
Method in brief: as §1

ERF = molecular target: T6, ERF (Homo sapiens, UniProt P50548 1-548); conditions: protein: recombinant; tags: N-terminal GST; dsDNA, one strand shown
T6 sequence: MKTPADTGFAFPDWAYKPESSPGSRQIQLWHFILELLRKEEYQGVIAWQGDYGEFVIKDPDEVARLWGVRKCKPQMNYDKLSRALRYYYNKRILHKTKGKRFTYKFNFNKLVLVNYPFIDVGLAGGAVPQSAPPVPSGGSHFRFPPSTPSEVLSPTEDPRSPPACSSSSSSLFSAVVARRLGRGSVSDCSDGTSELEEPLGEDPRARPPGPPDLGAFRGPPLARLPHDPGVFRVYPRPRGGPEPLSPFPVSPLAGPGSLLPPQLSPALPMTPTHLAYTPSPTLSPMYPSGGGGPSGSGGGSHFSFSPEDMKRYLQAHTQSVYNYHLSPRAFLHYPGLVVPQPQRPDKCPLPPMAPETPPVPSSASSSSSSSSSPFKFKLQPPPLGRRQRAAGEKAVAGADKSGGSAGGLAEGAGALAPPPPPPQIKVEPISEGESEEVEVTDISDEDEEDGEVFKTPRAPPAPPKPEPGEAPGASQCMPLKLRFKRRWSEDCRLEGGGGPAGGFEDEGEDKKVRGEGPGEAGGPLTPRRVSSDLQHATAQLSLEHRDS
Method in brief: as §1

ETV3L = molecular target: T7, ETV3L (Homo sapiens, UniProt Q6ZN32 1-361); conditions: protein: recombinant; tags: N-terminal GST; dsDNA, one strand shown
T7 sequence: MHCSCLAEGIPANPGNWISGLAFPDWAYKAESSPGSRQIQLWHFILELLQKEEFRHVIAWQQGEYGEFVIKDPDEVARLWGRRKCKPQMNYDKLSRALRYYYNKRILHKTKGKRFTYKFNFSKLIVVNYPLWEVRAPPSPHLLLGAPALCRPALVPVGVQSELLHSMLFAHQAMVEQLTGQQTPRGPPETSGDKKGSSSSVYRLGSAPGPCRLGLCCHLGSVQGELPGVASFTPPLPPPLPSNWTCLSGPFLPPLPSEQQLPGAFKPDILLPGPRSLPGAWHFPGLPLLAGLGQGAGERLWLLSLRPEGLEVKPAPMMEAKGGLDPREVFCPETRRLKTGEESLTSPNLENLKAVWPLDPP
Method in brief: as §1

ETS2 = molecular target: T8, ETS2 (Homo sapiens, UniProt P15036 1-469); conditions: protein: recombinant; tags: N-terminal GST; dsDNA, one strand shown
T8 sequence: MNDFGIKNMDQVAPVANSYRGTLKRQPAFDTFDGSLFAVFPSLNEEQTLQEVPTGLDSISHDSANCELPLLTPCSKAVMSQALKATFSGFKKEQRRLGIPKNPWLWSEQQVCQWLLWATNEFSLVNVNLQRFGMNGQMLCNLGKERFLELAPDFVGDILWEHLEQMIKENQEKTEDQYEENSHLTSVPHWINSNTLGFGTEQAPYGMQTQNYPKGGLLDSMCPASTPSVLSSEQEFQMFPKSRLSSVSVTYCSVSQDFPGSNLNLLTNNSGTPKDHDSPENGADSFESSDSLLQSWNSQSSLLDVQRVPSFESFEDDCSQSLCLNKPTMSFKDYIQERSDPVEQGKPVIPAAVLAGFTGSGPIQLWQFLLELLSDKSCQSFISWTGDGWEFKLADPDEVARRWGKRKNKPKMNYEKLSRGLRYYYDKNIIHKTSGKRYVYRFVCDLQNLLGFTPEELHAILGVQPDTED
Method in brief: as §1

SPDEF = molecular target: T9, SPDEF (Homo sapiens, UniProt O95238 1-335); conditions: protein: recombinant; tags: N-terminal GST; dsDNA, one strand shown
T9 sequence: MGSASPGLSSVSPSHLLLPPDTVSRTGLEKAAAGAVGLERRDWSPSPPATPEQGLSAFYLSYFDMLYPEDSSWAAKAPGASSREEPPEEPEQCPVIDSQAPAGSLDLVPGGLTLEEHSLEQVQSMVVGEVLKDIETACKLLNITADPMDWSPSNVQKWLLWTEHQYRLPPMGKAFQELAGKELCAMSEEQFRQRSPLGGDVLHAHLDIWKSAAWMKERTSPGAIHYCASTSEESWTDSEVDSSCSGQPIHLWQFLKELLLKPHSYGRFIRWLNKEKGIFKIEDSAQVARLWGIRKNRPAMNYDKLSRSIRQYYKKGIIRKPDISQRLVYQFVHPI
Method in brief: as §1

ETV7 = molecular target: T10, ETV7 (Homo sapiens, UniProt Q9Y603 1-341); conditions: protein: recombinant; tags: N-terminal GST; dsDNA, one strand shown
T10 sequence: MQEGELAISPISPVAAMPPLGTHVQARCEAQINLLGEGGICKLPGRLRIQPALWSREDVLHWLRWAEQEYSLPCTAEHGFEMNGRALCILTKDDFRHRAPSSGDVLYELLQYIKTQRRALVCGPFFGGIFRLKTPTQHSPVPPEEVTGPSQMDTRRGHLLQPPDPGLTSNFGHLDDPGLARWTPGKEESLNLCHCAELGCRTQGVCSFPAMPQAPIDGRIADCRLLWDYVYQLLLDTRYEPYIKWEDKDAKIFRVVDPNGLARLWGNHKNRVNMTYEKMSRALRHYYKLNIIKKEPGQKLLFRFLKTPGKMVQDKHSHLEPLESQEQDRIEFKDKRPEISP
Method in brief: as §1

ELF5 = molecular target: T11, ELF5 (Homo sapiens, UniProt Q9UKW6-2 1-255); conditions: protein: recombinant; tags: N-terminal GST; dsDNA, one strand shown
T11 sequence: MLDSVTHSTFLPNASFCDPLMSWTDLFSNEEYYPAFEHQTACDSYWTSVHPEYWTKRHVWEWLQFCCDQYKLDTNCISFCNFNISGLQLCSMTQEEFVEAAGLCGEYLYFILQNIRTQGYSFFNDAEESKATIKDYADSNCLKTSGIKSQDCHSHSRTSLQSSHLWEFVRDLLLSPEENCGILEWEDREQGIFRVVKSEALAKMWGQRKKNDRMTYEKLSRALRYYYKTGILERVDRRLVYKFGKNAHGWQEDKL
Method in brief: as §1

ETV3 = molecular target: T12, ETV3 (Homo sapiens, UniProt P41162-2 1-143); conditions: protein: recombinant; tags: N-terminal GST; dsDNA, one strand shown
T12 sequence: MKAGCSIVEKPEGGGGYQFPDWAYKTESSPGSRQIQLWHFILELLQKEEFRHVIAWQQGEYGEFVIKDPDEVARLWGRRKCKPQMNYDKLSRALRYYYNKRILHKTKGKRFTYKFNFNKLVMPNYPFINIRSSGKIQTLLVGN
Method in brief: as §1

ETV6 = ETV6 (Homo sapiens, UniProt P41212 1-452); conditions: protein: recombinant; tags: N-terminal GST; dsDNA, one strand shown
Sequence of ETV6 (P41212 whole entry): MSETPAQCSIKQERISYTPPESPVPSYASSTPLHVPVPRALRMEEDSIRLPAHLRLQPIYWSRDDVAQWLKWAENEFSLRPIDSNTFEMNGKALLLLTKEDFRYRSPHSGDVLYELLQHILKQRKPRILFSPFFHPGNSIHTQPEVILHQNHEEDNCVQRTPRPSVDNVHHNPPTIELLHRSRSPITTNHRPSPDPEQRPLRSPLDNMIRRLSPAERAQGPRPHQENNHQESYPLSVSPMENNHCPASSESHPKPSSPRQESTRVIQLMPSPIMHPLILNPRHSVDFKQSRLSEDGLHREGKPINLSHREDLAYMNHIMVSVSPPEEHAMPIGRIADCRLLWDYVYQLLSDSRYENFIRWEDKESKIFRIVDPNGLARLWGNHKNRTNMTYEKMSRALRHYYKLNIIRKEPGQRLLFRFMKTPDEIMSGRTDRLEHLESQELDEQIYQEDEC
Method in brief: as §1

Sequence: TTGTTT
- binding signal (FEV): 1.45 fold enrichment (6-mer frequency, TF over GST control)
- binding signal (ETV5): 1.53 fold enrichment (6-mer frequency, TF over GST control)
- binding signal (HSF1): 1.24 fold enrichment (6-mer frequency, TF over GST control)
- binding signal (SPIC): 1.08 fold enrichment (6-mer frequency, TF over GST control)
- binding signal (ELF4): 1.44 fold enrichment (6-mer frequency, TF over GST control)
- binding signal (ELK4): 1.61 fold enrichment (6-mer frequency, TF over GST control)
- binding signal (ETV2): 1.32 fold enrichment (6-mer frequency, TF over GST control)
- binding signal (ELF3): 1.61 fold enrichment (6-mer frequency, TF over GST control)
- binding signal (CRX): 1.45 fold enrichment (6-mer frequency, TF over GST control)
- binding signal (ETV1): 1.38 fold enrichment (6-mer frequency, TF over GST control)
- binding signal (ERF): 1.45 fold enrichment (6-mer frequency, TF over GST control)
- binding signal (ETV3L): 1.46 fold enrichment (6-mer frequency, TF over GST control)
- binding signal (ETS2): 1.39 fold enrichment (6-mer frequency, TF over GST control)
- binding signal (SPDEF): 1.32 fold enrichment (6-mer frequency, TF over GST control)
- binding signal (ETV7): 1.6 fold enrichment (6-mer frequency, TF over GST control)
- binding signal (ELF5): 1.37 fold enrichment (6-mer frequency, TF over GST control)
- binding signal (ETV3): 1.5 fold enrichment (6-mer frequency, TF over GST control)
- binding signal (ETV6): 1.53 fold enrichment (6-mer frequency, TF over GST control)
